Assay results as given in PubChem BioAssay (NCI).
Where “and” joins values, the source holds several entries; their conditions need not be identical. Equal entries are not always repeated. This is part of a sample that, as a whole, favours compounds with a hit. Of some 83,000 tested, about 20% had one in any assay.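 Single-dose data. Exposure time 48 hours. Values below 10 considered active.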 Some structures have more than one record in an assay (separate samples or runs), and their calls can disagree. Calls of active or inactive are those of the source.

Key:
Experiment in all cases: NCI-60 one-dose screen, 48 h (100 = growth as untreated, 0 = no growth, -100 = all killed)
Conditions in all cases: 10 µM unless noted
T-47D breast = system: T-47D breast
BT-549 breast = system: BT-549 breast
MDA-MB-435 melanoma = system: MDA-MB-435 melanoma
SW-620 colon = system: SW-620 colon
HCT-116 colon = system: HCT-116 colon
HCC-2998 colon = system: HCC-2998 colon
KM12 colon = system: KM12 colon
MCF7 breast = system: MCF7 breast

Row | SMILES | growth (T-47D breast) | growth (BT-549 breast) | growth (MDA-MB-435 melanoma) | growth (SW-620 colon) | growth (HCT-116 colon) | growth (HCC-2998 colon) | growth (KM12 colon) | growth (MCF7 breast)
1 | Oc1ccc(/C=C/c2ccccc2)cc1 | 97.4% (inactive) and 92.3% (inactive) | 62.6% (inactive) and 68.1% (inactive) | 76% (inactive) and 74.8% (inactive) | 72.1% (inactive) and 62.7% (inactive) | 75.8% (inactive) and 73.8% (inactive) | 86.8% (inactive) and 86.5% (inactive) | 54% (inactive) and 54.6% (inactive) | 
2 | CC(=O)Oc1cc(C(=O)O)cc(OC(C)=O)c1OC(C)=O | 101% (inactive) and 98.5% (inactive) | 110% (inactive) and 102% (inactive) | 116% (inactive) and 106% (inactive) |  | 100% (inactive) and 90.3% (inactive) | 102% (inactive) and 100% (inactive) | 112% (inactive) and 106% (inactive) | 102% (inactive) and 93% (inactive)
3 | CC1=C(/C=C/C(C)=C/C=C/C(C)=C/C=N/NC(=S)NC(=S)N/N=C/C=C(C)/C=C/C=C(C)/C=C/C2=C(C)CCCC2(C)C)C(C)(C)CCC1 | -5.98% (active) | -24.7% (active) and 5.7% (active) | -47.1% (active) and -61.9% (active) | -73.9% (active) and -83.4% (active) | 6.1% (active) and -84% (active) |  | -8.44% (active) and -50.7% (active) | 16.8% (inactive) and 9.28% (active)
4 | CC1=C[C@H]2c3c(c(O)c(O)c4oc5cc(O)cc(O)c5c(=O)c34)[C@H](c3cc(O)c(O)c4oc5cc(O)cc(O)c5c(=O)c34)[C@H]2C(C)(C)C1 | -1.57% (active) | 7.04% (active) and -11.3% (active) | -69.8% (active) and -76.7% (active) |  | -61.9% (active) and -52.5% (active) | 14.3% (inactive) and -61% (active) | -27% (active) and -71.5% (active) | -19.7% (active) and -76.5% (active)
5 | OCCN1CCN(CCCN2c3ccccc3Sc3ccc(Cl)cc32)CC1 | 66% (inactive) and 84.1% (inactive) | 59.1% (inactive) and 74.7% (inactive) | -11.6% (active) and 26.5% (inactive) |  | 35.1% (inactive) and 66.7% (inactive) | 15.2% (inactive) and 70.6% (inactive) | 71.4% (inactive) and 80.5% (inactive) | 77.2% (inactive)
6 | O=C(Nc1ccc(Cl)cc1)c1cc2ccccc2cc1O | 15.9% (inactive) and 15.4% (inactive) | 23.3% (inactive) | 39.2% (inactive) and 25.9% (inactive) | 13.3% (inactive) and 5.94% (active) | 18.9% (inactive) and -44.3% (active) |  | 8.59% (active) and 2.94% (active) | 
7 | O=[N+]([O-])c1ccc(-n2[nH]nnc2=S)cc1 | 103% (inactive) | 104% (inactive) | 106% (inactive) | 103% (inactive) | 101% (inactive) | 101% (inactive) | 108% (inactive) | 
8 | CC(C)N=c1cc2n(-c3ccc(Cl)cc3)c3ccccc3nc-2cc1Nc1ccc(Cl)cc1 | 38.3% (inactive) and 32.9% (inactive) and 41.5% (inactive) | 41.2% (inactive) and 11.6% (inactive) and -4.5% (active) | -25.6% (active) and -22.8% (active) and -46.2% (active) | 13.4% (inactive) and 9.23% (active) and 6.7% (active) | -54.6% (active) and -63.1% (active) and -82.7% (active) |  | 12.6% (inactive) and 5.23% (active) and -1.86% (active) | 11.9% (inactive) and 18.4% (inactive) and 10.5% (inactive)
9 | Cc1nnc(NC/C=C/c2ccccc2)s1 | 91.6% (inactive) and 101% (inactive) | 97.6% (inactive) and 113% (inactive) | 110% (inactive) and 108% (inactive) | 113% (inactive) and 105% (inactive) | 105% (inactive) and 100% (inactive) |  | 94.4% (inactive) | 98.8% (inactive) and 96.2% (inactive)
10 | CCOc1ccc2cc(-c3nn(CC4CCN(C)CC4)c4ncnc(N)c34)ccc2c1 | 68.5% (inactive) and 54.7% (inactive) | 71.6% (inactive) and 45.7% (inactive) | 95.4% (inactive) and 15.9% (inactive) | 91% (inactive) and 65.6% (inactive) | 63.2% (inactive) and 24.4% (inactive) | 102% (inactive) and 54.5% (inactive) | 89.4% (inactive) and 66.5% (inactive) | 
11 | Nc1ccc2ccc(N)cc2c1 | 87.7% (inactive) | 87.7% (inactive) | -33.6% (active) | 87.5% (inactive) | 82.6% (inactive) |  | 67.1% (inactive) | 63.5% (inactive)
12 | CN(C)c1ccc2nc3ccc(=[N+](C)C)cc-3sc2c1 | 11.8% (inactive) and 4.2% (active) and 27.3% (inactive) | 60.2% (inactive) and 69.8% (inactive) and 71.9% (inactive) | -43.7% (active) and -14% (active) and 52.5% (inactive) | 15.2% (inactive) and 15.3% (inactive) and 14.7% (inactive) | 4.82% (active) and 4.09% (active) and 11.1% (inactive) |  | 36.6% (inactive) and 33% (inactive) and 48.2% (inactive) | 12.7% (inactive) and -5.86% (active) and 7.47% (active)
13 | O=C1C2=C(C(=O)c3ccccc31)C(O)(S(=O)(=O)O)C(O)(S(=O)(=O)O)C1N=CC=CC21 (stereo not given) | 39% (inactive) and -21.9% (active) | 39.6% (inactive) and 24.6% (inactive) | 44.1% (inactive) and 39% (inactive) | 32.5% (inactive) and 21.5% (inactive) | 23.1% (inactive) and 8.66% (active) | 44.6% (inactive) and 28.3% (inactive) | 41.6% (inactive) and 32.6% (inactive) | 
14 | Cc1cc(C)c(N)c(Br)c1 | 98.1% (inactive) and 87.3% (inactive) | 108% (inactive) and 88.8% (inactive) | 114% (inactive) and 104% (inactive) | 111% (inactive) and 104% (inactive) | 110% (inactive) and 95.8% (inactive) |  | 106% (inactive) and 102% (inactive) | 103% (inactive)
15 | O=C1CCN(Cc2ccccc2)C(=S)N1 | 113% (inactive) and 103% (inactive) | 101% (inactive) and 117% (inactive) | 108% (inactive) and 105% (inactive) |  | 103% (inactive) and 106% (inactive) | 98.8% (inactive) and 99.9% (inactive) | 104% (inactive) and 105% (inactive) | 119% (inactive) and 86% (inactive)
16 | CCOc1ccc2cc(-c3nn(CC4CCNCC4)c4ncnc(N)c34)ccc2c1 | 71% (inactive) and 34.2% (inactive) | 86.1% (inactive) and 36.2% (inactive) | 95.4% (inactive) and 14.9% (inactive) | 91.6% (inactive) and 37.3% (inactive) | 80.4% (inactive) and 16.4% (inactive) |  | 14.5% (inactive) and 11.9% (inactive) | 78.8% (inactive) and 46.2% (inactive)
17 | CCN(CC)CCC(CNc1c2ccc([N+](=O)[O-])cc2nc2cc(OC)c(OC)cc12)c1ccccc1 (stereo not given) | -11.2% (active) and -82% (active) | -33.9% (active) and -92.7% (active) | -92.2% (active) and -97.3% (active) | 6.7% (active) | -69% (active) and -89.1% (active) | -98.9% (active) | -63.5% (active) and -100% (active) | 
18 | S=C(S)N1CCCC1 | 98.4% (inactive) and 89% (inactive) | 91% (inactive) and 114% (inactive) | 109% (inactive) and 90.9% (inactive) | 96.2% (inactive) and 84.8% (inactive) | 89.7% (inactive) and 86.2% (inactive) | 113% (inactive) and 94.9% (inactive) | 90.4% (inactive) and 93.9% (inactive) | 
